Here are results for 38 molecules from PubChem BioAssay AID492948 (National Center for Advancing Translational Sciences (NCATS), 2010).

Records with an inconclusive call do not appear. Calls of active or inactive are those of the source. Calls follow the shape of the dose curve; as a rule, active = well fitted activation curve with a large enough effect; inconclusive = small, poorly fitted or top-dose-only effect; inactive = no such curve, though single readings can be large or run the other way.
Potency is read from the fitted curve at half-maximal effect.

The test in a line: qHTS Assay for Agonists of the Relaxin Receptor RXFP1: V1B Hit Validation.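 Also: counter-screen in HEK293 cells expressing V1B rather than RXFP1 for selectivity; nearly all actives have a fitted effect of over 65% in size.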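 As to activation: cAMP accumulation with PDE4 inhibitor Ro 20-1724 present during compound exposure; 0% = buffer alone basal and 100% = 29 nM porcine relaxin.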 The note with it: HEK293 V1B cells, cAMP TR-FRET, 30 min; series mostly up to 115 µM; activation: at the top concentration. In a few lines:
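HEK293 cells (2000/well) were exposed to compounds for 30 min at 37C with PDE4 inhibitor Ro 20174. cAMP was read by TR-FRET after lysis, normalized to buffer and 29 nM porcine relaxin, and EC50 was fitted by Hill equation.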
In the case of `CN(C)CCCn1c(SCC(=O)Nc2nc(-c3cccc(Br)c3)cs2)nc2ccccc2c1=O`, the “activation” value was -2.35% (inactive).
Still for that read-out and setting: to `CC(C)c1ccccc1NC(=O)c1ccccc1NC(=O)C1CCCCC1` belongs 8.65% [at 127 µM] (inactive).
Consider `COc1ccc(S(=O)(=O)N2CCOCC2)cc1NC(=O)CSc1ncnc2ccccc12`, for which the Potency was 13.8 µM (active).
Still for that read-out and setting: to `Cc1cc(C)nc(NS(=O)(=O)c2ccc(N3C(=O)c4ccccc4C3=O)cc2)n1` belongs 29.8 µM (active).
Regarding `CC[n+]1ccc(/C=C/c2ccc(N(C)C)cc2)c2ccccc21`, the “activation” value was -21.1% (inactive).
On to `COc1ccc(CN2C(=O)c3cccnc3C2=O)cc1S(=O)(=O)NC1CCCCC1C` (stereo not drawn), for which the Potency was 38.9 µM (active).
As for `CC(C)C(=O)Nc1ccc(Nc2ccccc2)cc1`, the “activation” value is -2.7% (inactive).
For the molecule `CC1CCCCN1C(=O)c1ccccc1NC(=O)c1ccco1` (stereo not drawn), the “activation” value was 4.49% [at 127 µM] (inactive).
Take `O=C(O)c1cc(-c2ccc(Br)s2)nc2ccccc12`: the Potency was 3.46 µM (active).
For the molecule `O=C(Nc1ccccc1C(=O)Nc1ccc(F)cc1)c1ccco1`, the “activation” value is 3.36% [at 127 µM] (inactive).
As for `CCc1ccc(-c2nc3ccc(Br)cc3c(C(=O)O)c2C)s1`, the Potency is 3.46 µM (active).
In the case of `O=C(Nc1ccccc1C(=O)N1CCNCC1)c1ccco1`, the “activation” value is -5.42% [at 127 µM] (inactive).
For `O=S(=O)(Nc1ccccc1C(F)(F)F)c1ccc(-c2ccccn2)s1`, the Potency is 21.9 µM (active).
In the case of `O=C(Nc1ccccc1C(=O)Nc1ccccc1)c1ccco1`, the “activation” value is 1.83% [at 127 µM] (inactive).
As for `O=C(OCc1nc2ccsc2c(=O)[nH]1)c1cccc(S(=O)(=O)N2CCOCC2)c1`, the Potency was 34.6 µM (active).
Same read-out and setting: to `CCOC(=O)c1cc2c(=O)n3ccccc3nc2n(Cc2ccco2)c1=NC(=O)c1ccccc1OCC` belongs 38.9 µM (active).
As to `Nc1ncnc2c1ncn2[C@@H]1O[C@H](COS(=O)(=O)O)[C@@H](O)[C@H]1O`, the Potency was 6.9 µM (active).
On the same count and under the same terms, to `COC(=O)c1cc(CN2C(=O)c3ccccc3C2=O)c(O)c([N+](=O)[O-])c1` belongs 30.9 µM (active).
On the same count and under the same terms, the value for `COC(=O)Cn1cnc2c(C#N)c3n(c2c1=O)CCCC3` was 21.9 µM (active).
For `Cc1cccc(-c2nnc(SCC(=O)NC3CC3)n2C)c1`, the “activation” value was -32.2% (inactive).
As for `CCOC(=O)c1sc(=NC(=O)c2ccc(S(=O)(=O)N(C)c3ccccc3)cc2)n(C)c1C`, the Potency is 30.8 µM (active).
With `O=C(Nc1ccccc1C(=O)NCCc1ccccc1)c1ccco1`, the “activation” value is 3.59% [at 127 µM] (inactive).
On the same count and under the same terms, the value for `O=C(O)c1ccc(N=C2NC(=O)C(CO)(CO)S2)cc1` was 5.93% [at 44.9 µM] (inactive).
In the case of `CCC1(C)Cc2c(sc3c2c2ncnn2c2nnc(SCC(=O)NCc4ccco4)n32)CO1` (stereo not drawn), the Potency is 13.8 µM (active).
The same measure, in the same setting: to `COc1cccc(C(=O)CSc2nnc(-c3cc(OC)cc(OC)c3)o2)c1` belongs 10.9 µM (active); to `CCCC(=O)Nc1ncnc2c1ncn2[C@@H]1O[C@@H]2OP(=O)(O)OC[C@H]2[C@H]1OC(=O)CCC`, 0.868 µM (active); to `NC(=S)c1cc2ccc(O)cc2oc1=O`, 4.35 µM (active).
Consider `CN(C)c1ccc(NC(=O)C2C3C=CC(C3)C2C(=O)O)cc1` (stereo not drawn), for which the “activation” value was -1.47% (inactive).
Still for that read-out and setting: to `CC(NC(=O)c1ccccc1NC(=O)c1ccco1)C(=O)O` (stereo not drawn) belongs 2.15% [at 127 µM] (inactive); to `COc1ccc(OC)c(CNC(=O)C2CCN(C(=O)N(C)C)CC2)c1`, -3.57% (inactive).
Turning to `O=S(=O)(c1cccc(-c2cn3cccnc3n2)c1)N1CCOCC1`, the Potency was 19.5 µM (active).
On the same count and under the same terms, to `CCOC(=O)CCCCC(=O)c1[nH]c(=O)[nH]c1CSc1nnc2c3cc(Br)ccc3n(C)c2n1` belongs 10.9 µM (active).
For `COC(=O)c1c(N2C(=O)CC(Sc3ncccc3C(=O)O)C2=O)sc(C)c1C` (stereo not drawn), the “activation” value was -11.8% (inactive).
For the molecule `COCCNC(=O)NC(=O)COC(=O)C12CC3CC(CC(NC(C)=O)(C3)C1)C2`, the “activation” value is 5% [at 44.9 µM] (inactive).
As to `CN(C)S(=O)(=O)c1cccc(COc2ncnc3c(Cl)cc(Cl)cc23)c1`, the Potency was 27.5 µM (active).
Regarding `O=C(O)c1ccc(CN2C(=O)c3ccc(C(=O)O)cc3C2=O)cc1`, the “activation” value was 0.0432% (inactive).
`CC1(C)Cc2c(sc3c2c2ncnn2c2nnc(SCC(=O)NCc4ccco4)n32)CO1`: the Potency is 6.91 µM (active).
`CCOC(=O)CNC(=O)CSc1ccc2nnc(-c3cccnc3)n2n1`: the “activation” value is -30.5% (inactive).
